The panel holds about 79,000 compounds, 15% with a hit somewhere; the sample as a whole holds those more often. Calls of active or inactive are those of the source. Rule as the data show it: active = growth inhibition above about 70%; inactive = the rest.
Legend:
[1] = NCI Yeast Anticancer Drug Screen. Data for the rad52 strain (AID 147);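 also: 0% = growth of vehicle-treated control cultures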; conditions: S. cerevisiae rad52 mutant growth inhibition, active compounds read high
In short: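 Growth of repair-deficient yeast cells was compared between compound-treated and vehicle-treated cultures to give percent inhibition.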

[2] = NCI Yeast Anticancer Drug Screen. Data for the wt1 strain (AID 149);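 also: 0% = growth of vehicle-treated wt1 cultures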; conditions: S. cerevisiae wt1 strain (SPY 50644) growth inhibition, active compounds read high
In short: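 The wt1 strain was treated with compounds, and growth was compared with vehicle-treated cultures to give inhibition.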

[3] = NCI Yeast Anticancer Drug Screen. Data for the rad50EPP+ strain (AID 151);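 also: 0% = growth of vehicle-treated control cultures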; conditions: S. cerevisiae rad50 mutant strain, active compounds read high
In short: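 Measured: growth inhibition of rad50EPP+ yeast. Reference: vehicle-treated controls. Screen uses strains with defined genetic alterations in DNA damage repair or cell cycle control.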

[4] = NCI Yeast Anticancer Drug Screen. Data for the mgt1 strain (AID 153); conditions: S. cerevisiae mgt1 mutant growth inhibition, active compounds read high
In short: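 Compounds were applied to mgt1 mutant yeast, and growth was then compared against vehicle-treated control cultures to give percent inhibition.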

[5] = NCI Yeast Anticancer Drug Screen. Data for the rad50 strain (AID 155);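 also: 0% = growth of vehicle-only cultures of the same strain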; conditions: S. cerevisiae rad50 strain growth inhibition, active compounds read high
In short: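 Cells are treated with compound, grown, and their growth is then scored against vehicle-only cultures of the same repair-deficient yeast strain.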

[6] = NCI Yeast Anticancer Drug Screen. Data for the mec2-1 strain (AID 157); conditions: S. cerevisiae mec2-1 strain, active compounds read high
In short: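 Compounds were applied to mec2-1 yeast cells. Their growth was then compared with that of vehicle-treated cultures to give growth inhibition.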

[7] = NCI Yeast Anticancer Drug Screen. Data for the rad14 strain (AID 159);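 also: 0% = growth of vehicle-treated control cultures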; conditions: S. cerevisiae rad14 strain growth inhibition, active compounds read high
In short: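 Readout: yeast growth inhibition, referenced to vehicle-only cultures. Strain bears a defined alteration in DNA damage repair.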

[8] = NCI Yeast Anticancer Drug Screen. Data for the sgs1 mgt1 strain (AID 161);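 also: 0% = growth of cultures given vehicle only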; conditions: S. cerevisiae sgs1 mgt1 strain, active compounds read high
In short: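 Growth of a repair-deficient yeast mutant was monitored after compound treatment and expressed as inhibition relative to vehicle-treated cultures.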

[9] = NCI Yeast Anticancer Drug Screen. Data for the cln2 rad14 strain (AID 165);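 also: 0% = growth equal to vehicle treated cultures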; conditions: S. cerevisiae cln2 rad14 strain, active compounds read high
In short: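 Strain: cln2 rad14 yeast, altered in cell cycle control and DNA damage repair. Read-out: growth inhibition vs vehicle.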

[10] = NCI Yeast Anticancer Drug Screen. Data for the bub3 strain (AID 167); conditions: S. cerevisiae bub3 mutant strain, active compounds read high
In short: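 Part of a panel of yeast mutants defective in DNA damage repair or cell cycle regulation. Each strain is grown with compound, and inhibition is calculated relative to solvent-treated cultures.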

[11] = NCI Yeast Anticancer Drug Screen. Data for the wt2 strain (AID 169);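 also: 0% = growth of vehicle-treated yeast cultures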; conditions: S. cerevisiae wt2 strain growth inhibition, active compounds read high
In short: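 Growth of compound-treated yeast is measured and expressed as inhibition relative to vehicle-only controls.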

[12] = NCI Yeast Anticancer Drug Screen. Data for the mlh1 strain (AID 171);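 also: 0% = growth of vehicle-treated control cultures of the same strain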; conditions: S. cerevisiae mlh1 strain growth inhibition, active compounds read high
In short: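 Test agents were incubated with yeast bearing a defined DNA damage repair or cell cycle control alteration; values are growth inhibition normalised to vehicle-treated cultures.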

[13] = NCI Yeast Anticancer Drug Screen. Data for the sgs1 strain (AID 173);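 also: 0% = growth of vehicle-only control cultures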; conditions: S. cerevisiae sgs1 mutant, active compounds read high
In short: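 Strain with an altered DNA repair or cell cycle pathway exposed to compound. Growth then measured. Value = inhibition versus vehicle control.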

[14] = NCI Yeast Anticancer Drug Screen. Data for the mlh1 rad18 strain (AID 175); conditions: S. cerevisiae mlh1 rad18 strain growth inhibition, active compounds read high
In short: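 A repair-deficient yeast strain is exposed to test compound, and growth is scored relative to vehicle-treated controls.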

[15] = NCI Yeast Anticancer Drug Screen. Data for the rad18 strain (AID 177); conditions: S. cerevisiae rad18 mutant growth inhibition, active compounds read high
In short: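 DNA-repair-defective yeast; compound treatment; growth inhibition scored against vehicle.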

[16] = NCI Yeast Anticancer Drug Screen. Data for the CLN2oe strain (AID 163);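 also: 0% = growth of vehicle-only control cultures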; conditions: S. cerevisiae CLN2oe strain, active compounds read high
In short: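 Cells of an engineered yeast line with disturbed cell-cycle regulation are treated with compound. Inhibition of growth is then calculated relative to the vehicle-treated reference.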

[17] = at 5.0 µM (retest, dose inferred, filed as 0.5)
[18] = at 50.0 µM (retest, dose inferred, filed as 5.0)

Measured: growth inhibition

CCCCCCC1OCC(O)C(OCCCC)O1 (stereo unspecified)
inactive: [1]; at 1.2 µM -3% | [1]; at 3.7 µM -4% | [1]; at 11.0 µM -2% | [1]; at 33.0 µM -4% | [1]; at 100.0 µM -4% | [2]; at 1.2 µM -4% | [2]; at 3.7 µM -3% | [2]; at 11.0 µM -5% | [2]; at 33.0 µM -8% | [2]; at 100.0 µM -10% | [3]; at 1.2 µM -8% | [3]; at 3.7 µM -4% | [3]; at 11.0 µM 2% | [3]; at 33.0 µM 3% | [3]; at 100.0 µM 50% | [4]; at 1.2 µM -6% | [4]; at 3.7 µM -4% | [4]; at 11.0 µM -4% | [4]; at 33.0 µM -6% | [4]; at 100.0 µM -3% | [5]; at 1.2 µM -5% | [5]; at 3.7 µM -11% | [5]; [17] -15% | [5]; at 11.0 µM -4% | [5]; at 33.0 µM -3% | [5]; [18] 3% | [5]; at 50.0 µM -0.55% | [5]; at 100.0 µM 1% | [6]; at 1.2 µM -2% | [6]; at 3.7 µM -3% | [6]; [17] -11% | [6]; at 11.0 µM -2% | [6]; at 33.0 µM -5% | [6]; [18] -35% | [6]; at 50.0 µM -13.7% | [6]; at 100.0 µM -4% | [7]; at 1.2 µM -5% | [7]; at 3.7 µM -4% | [7]; at 11.0 µM -4% | [7]; at 33.0 µM -3% | [7]; at 100.0 µM 0% | [8]; [17] -4% | [8]; [18] 16% | [8]; at 50.0 µM 11.2% | [9]; [17] -10% | [9]; [18] 60% | [9]; at 50.0 µM 0.05% | [10]; at 1.2 µM -5% | [10]; at 3.7 µM -6% | [10]; [17] -6% | [10]; at 11.0 µM -8% | [10]; at 33.0 µM -10% | [10]; [18] 15% | [10]; at 50.0 µM -8.05% | [10]; at 100.0 µM -12% | [11]; at 1.2 µM -4% | [11]; at 3.7 µM -5% | [11]; at 11.0 µM -6% | [11]; at 33.0 µM -7% | [11]; at 100.0 µM -7% | [12]; at 1.2 µM 0% | [12]; at 3.7 µM -1% | [12]; at 11.0 µM 0% | [12]; at 33.0 µM 1% | [12]; at 100.0 µM 6% | [13]; at 1.2 µM -4% | [13]; at 3.7 µM -1% | [13]; at 11.0 µM 0% | [13]; at 33.0 µM 0% | [13]; at 100.0 µM 4% | [14]; [17] 2% | [14]; [18] -4% | [14]; at 50.0 µM -15.8% | [15]; at 1.2 µM -3% | [15]; at 3.7 µM 1% | [15]; at 11.0 µM -1% | [15]; at 33.0 µM -2% | [15]; at 100.0 µM 1%

CCN(CC)CCNc1ccc2nc(C)n3c4ccc(OC)cc4c(=O)c1c23
active: [1]; at 33.0 µM 75% | [1]; at 100.0 µM 83% | [5]; [17] 84% | [5]; at 33.0 µM 82% | [5]; [18] 95% | [5]; at 100.0 µM 87% | [14]; at 50.0 µM 77.4%
inactive: [1]; at 1.2 µM 22% | [1]; at 3.7 µM 47% | [1]; at 11.0 µM 58% | [2]; at 1.2 µM 27% | [2]; at 3.7 µM 21% | [2]; at 11.0 µM 28% | [2]; at 33.0 µM 15% | [2]; at 100.0 µM 21% | [3]; at 1.2 µM 9% | [3]; at 3.7 µM 9% | [3]; at 11.0 µM 3% | [3]; at 33.0 µM 17% | [3]; at 100.0 µM 31% | [4]; at 1.2 µM 36% | [4]; at 3.7 µM 27% | [4]; at 11.0 µM 18% | [4]; at 33.0 µM 26% | [4]; at 100.0 µM 16% | [5]; at 1.2 µM 41% | [5]; at 3.7 µM 45% | [5]; at 11.0 µM 63% | [5]; at 50.0 µM -12.5% | [6]; at 1.2 µM 32% | [6]; at 3.7 µM 39% | [6]; [17] 16% | [6]; at 11.0 µM 37% | [6]; at 33.0 µM 40% | [6]; [18] 52% | [6]; at 50.0 µM 22.8% | [6]; at 100.0 µM 32% | [8]; [17] 13% | [8]; [18] 41% | [8]; at 50.0 µM 18.3% | [16]; at 1.2 µM 1% | [16]; at 3.7 µM 15% | [16]; at 11.0 µM 17% | [16]; at 33.0 µM 21% | [16]; at 100.0 µM 17% | [9]; [17] 25% | [9]; [18] 45% | [9]; at 50.0 µM 28.1% | [10]; at 1.2 µM 11% | [10]; at 3.7 µM 2% | [10]; [17] -31% | [10]; at 11.0 µM -3% | [10]; at 33.0 µM 16% | [10]; [18] 39% | [10]; at 50.0 µM 16.4% | [10]; at 100.0 µM 5% | [11]; at 1.2 µM -22% | [11]; at 3.7 µM -25% | [11]; at 11.0 µM -24% | [11]; at 33.0 µM -15% | [11]; at 100.0 µM -25% | [12]; at 1.2 µM 36% | [12]; at 3.7 µM 27% | [12]; at 11.0 µM 18% | [12]; at 33.0 µM 26% | [12]; at 100.0 µM 16% | [13]; at 1.2 µM 27% | [13]; at 3.7 µM 27% | [13]; at 11.0 µM 26% | [13]; at 33.0 µM 8% | [13]; at 100.0 µM 25% | [14]; [17] 29% | [14]; [18] 56%

From PubChem BioAssay (NCI)
